Details in all cases: mRNA level, 48 h; actives raise or lower the signal
Read-out in assay [1]: Forkhead box O3 (FOXO3), FOXO3 (gene 2309)
Kind of assay: LTEA_HepaRG_FOXO3: Life Technologies and Expression Analysis (LTEA) Assay for Forkhead box O3 (FOXO3) using HepaRG (AID 2283459). The procedure, abridged: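 Differentiated human HepaRG cells, 48 h post-plating, exposed in duplicate for 48 h in serum-free induction medium; 8-point half-log series from 100 uM in 0.5% DMSO. FOXO3 mRNA by TaqMan qRT-PCR, normalized to ACTB/GAPDH/POLR2A; bidirectional fit versus DMSO.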

Read-out in assay [2]: ABC Transporter (ABCB1), ABCB1 (gene 5243)
The assay can be described thus: LTEA_HepaRG_ABCB1: Life Technologies and Expression Analysis (LTEA) Assay for ABC Transporter (ABCB1) using HepaRG (AID 2283460). The procedure, abridged:
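HepaRG cells exposed in duplicate for 48 h in serum-free induction medium to eight half-log concentrations up to 100 uM in 0.5% DMSO. ABCB1 mRNA quantified by qRT-PCR, normalised to ACTB, GAPDH and POLR2A; fitted bidirectionally versus DMSO.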

Read-out in assay [3]: ABC Transporter (ABCC3), ABCC3 (gene 8714)
Kind of assay: LTEA_HepaRG_ABCC3: Life Technologies and Expression Analysis (LTEA) Assay for ABC Transporter (ABCC3) using HepaRG (AID 2283462). The procedure, abridged:
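Transcriptional change of ABCC3 in HepaRG after 48 h treatment, determined by qRT-PCR normalized to endogenous controls. Concentrations spanned eight half-log steps to 100 uM in 0.5% DMSO.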

Read-out in assay [4]: ABC Transporter (ABCB11), ABCB11 (gene 8647)
The assay can be described thus: LTEA_HepaRG_ABCB11: Life Technologies and Expression Analysis (LTEA) Assay for ABC Transporter (ABCB11) using HepaRG (AID 2283463). Summed up: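 Differentiated human HepaRG cells in serum-free induction medium, dosed in duplicate for 48 h. Eight-point half-log series from 100 uM in 0.5% DMSO; ABCB11 mRNA by qRT-PCR, normalized to ACTB, GAPDH, POLR2A, fitted bidirectionally versus DMSO.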

Read-out in assay [5]: ABC Transporter (ABCC2), ABCC2 (gene 1244)
The assay can be described thus: LTEA_HepaRG_ABCC2: Life Technologies and Expression Analysis (LTEA) Assay for ABC Transporter (ABCC2) using HepaRG (AID 2283464). Summed up: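 After plating and 48 h culture, HepaRG medium is replaced with serum-free induction medium and chemicals are added (8 concentrations, max 100 uM, 0.5% DMSO) for 48 h. Total RNA then undergoes qRT-PCR for ABCC2 with housekeeping normalization.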

Read-out in assay [6]: Broad substrate specificity ATP-binding cassette transporter ABCG2 (Homo sapiens) (UniProt Q9UNQ0)
Kind of assay: LTEA_HepaRG_ABCG2: Life Technologies and Expression Analysis (LTEA) Assay for ABC Transporter (ABCG2) using HepaRG (AID 2283465). Summed up:
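Differentiated HepaRG cells were exposed for 48 h in serum-free induction medium to 8 half-log concentrations, top 100 uM, in 0.5% DMSO. ABCG2 mRNA was measured by qRT-PCR, normalized to ACTB, GAPDH and POLR2A, with bidirectional fitting versus DMSO.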

Read-out in assay [7]: ATP-citrate lyase (ACLY), ACLY (gene 47)
The assay can be described thus: LTEA_HepaRG_ACLY: Life Technologies and Expression Analysis (LTEA) Assay for ATP-citrate lyase (ACLY) using HepaRG (AID 2283466). The procedure, abridged:
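Differentiated HepaRG cells exposed 48 h in serum-free induction medium to eight half-log concentrations up to 100 uM in 0.5% DMSO, duplicates. Transcript measured by Fluidigm TaqMan qRT-PCR, normalized to ACTB, GAPDH, POLR2A; bidirectional fit versus DMSO.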

Read-out in assay [8]: Alkaline Phosphatase, Placental (ALPP) gene, ALPP (gene 250)
The assay can be described thus: LTEA_HepaRG_ALPP: Life Technologies and Expression Analysis (LTEA) Assay for Alkaline Phosphatase, Placental (ALPP) gene using HepaRG (AID 2283468). The procedure, abridged:
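Using human liver HepaRG cells, chemicals are tested in duplicate over 48 h at half-log concentrations topping at 100 uM; phenobarbital 1 mM serves as induction control. ALPP mRNA change by qRT-PCR, bidirectional fit against vehicle.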

Read-out in assay [9]: Bcl-2 (BAD) gene, BAD (gene 572)
Kind of assay: LTEA_HepaRG_BAD: Life Technologies and Expression Analysis (LTEA) Assay for Bcl-2 (BAD) gene using HepaRG (AID 2283469). The procedure, abridged:
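Differentiated HepaRG cells were exposed in duplicate in 0.5% DMSO for 48 h to eight-point half-log concentrations up to 100 uM. BAD mRNA was measured by Fluidigm TaqMan qRT-PCR, normalized to ACTB, GAPDH and POLR2A, and fitted bidirectionally against DMSO.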

Read-out in assay [10]: Bcl-2 (BAX) gene, BAX (gene 581)
Kind of assay: LTEA_HepaRG_BAX: Life Technologies and Expression Analysis (LTEA) Assay for Bcl-2 (BAX) gene using HepaRG (AID 2283470). The procedure, abridged:
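Differentiated human HepaRG cells, plated 48 h then switched to serum-free induction medium, were exposed 48 h to 8 half-log concentrations up to 100 uM in 0.5% DMSO; BAX mRNA measured by qRT-PCR, normalized to ACTB, GAPDH, POLR2A.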

Read-out in assay [11]: adenosine kinase (ADK) gene, ADK (gene 132)
The assay can be described thus: LTEA_HepaRG_ADK: Life Technologies and Expression Analysis (LTEA) Assay for adenosine kinase (ADK) gene using HepaRG (AID 2283471). Summed up:
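Read-out is ADK transcript level measured by qRT-PCR and normalised to three housekeeping genes. Cells are human HepaRG, dosed for 48 h at up to 100 uM in 0.5% DMSO. Gain or loss of signal is fitted against DMSO controls.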

Read-out in assay [12]: Alpha-fetoprotein (AFP) gene, AFP (gene 174)
Kind of assay: LTEA_HepaRG_AFP: Life Technologies and Expression Analysis (LTEA) Assay for Alpha-fetoprotein (AFP) gene using HepaRG (AID 2283472). Summed up: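 Human HepaRG cells plated 48 h, then switched to serum-free induction medium and exposed in duplicate for 48 h to 8-point half-log series from 100 uM in 0.5% DMSO. AFP mRNA by qRT-PCR, normalized to ACTB, GAPDH, POLR2A; bidirectional fit versus DMSO.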

Read-out in assay [13]: BCL2L11 (gene 10018)
The assay can be described thus: LTEA_HepaRG_BCL2L11: Life Technologies and Expression Analysis (LTEA) Assay for Bcl-2 (BCL2L11) gene using HepaRG (AID 2283473). The procedure, abridged: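 Human hepatic HepaRG cultures are treated 48 h with test chemicals (maximum 100 uM, 0.5% DMSO vehicle). Expression of BCL2L11 is measured by qRT-PCR against ACTB, GAPDH and POLR2A, with activity in either direction scored relative to vehicle.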

Read-out in assay [14]: Apolipoprotein A-V (APOA5) gene, APOA5 (gene 116519)
Kind of assay: LTEA_HepaRG_APOA5: Life Technologies and Expression Analysis (LTEA) Assay for Apolipoprotein A-V (APOA5) gene using HepaRG (AID 2283474). Summed up:
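Concentration-response of APOA5 expression in HepaRG: eight half-log doses to 100 uM, 48 h, qRT-PCR normalized to ACTB/GAPDH/POLR2A, bidirectional fitting with 0.5% DMSO as baseline.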

Read-out in assay [15]: Apoptosis regulator Bcl-2 (Homo sapiens) (UniProt P10415)
The assay can be described thus: LTEA_HepaRG_BCL2: Life Technologies and Expression Analysis (LTEA) Assay for Bcl-2 gene using HepaRG (AID 2283475). Summed up: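 Differentiated HepaRG cells in serum-free induction medium were exposed for 48 h to eight half-log concentrations up to 100 uM in 0.5% DMSO, in duplicate. BCL2 mRNA was quantified by TaqMan qRT-PCR normalised to ACTB, GAPDH and POLR2A, with bidirectional fitting versus DMSO.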

Read-out in assay [16]: Bcl-2 (BID) gene, BID (gene 637)
The assay can be described thus: LTEA_HepaRG_BID: Life Technologies and Expression Analysis (LTEA) Assay for Bcl-2 (BID) gene using HepaRG (AID 2283476). The procedure, abridged:
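Differentiated HepaRG cells in serum-free induction medium were exposed in duplicate for 48 h to eight half-log concentrations up to 100 uM in 0.5% DMSO. BID mRNA was quantified by qRT-PCR, normalized to ACTB, GAPDH and POLR2A.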

Read-out in assay [17]: Caspase-3 (Homo sapiens) (UniProt P42574)
The assay can be described thus: LTEA_HepaRG_CASP3: Life Technologies and Expression Analysis (LTEA) Assay for cysteine-aspartic acid protease (CASP3) using HepaRG (AID 2283477). Summed up: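 Transcript-level assay: CASP3 mRNA in human HepaRG after 48 h treatment, eight half-log concentrations from 100 uM in 0.5% DMSO, quantified by qRT-PCR.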

Read-out in assay [18]: Cytochrome P450 (CYP24A1), CYP24A1 (gene 1591)
The assay can be described thus: LTEA_HepaRG_CYP24A1: Life Technologies and Expression Analysis (LTEA) Assay for Cytochrome P450 (CYP24A1) using HepaRG (AID 2283478). Summed up:
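Gene expression of CYP24A1 by TaqMan qRT-PCR in HepaRG after 48 h treatment, highest concentration 100 uM; activity fitted in both directions relative to DMSO vehicle.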

Read-out in assay [19]: Peroxisomal acyl-coenzyme A oxidase 1 (ACOX1) gene, ACOX1 (gene 51)
The assay can be described thus: LTEA_HepaRG_ACOX1: Life Technologies and Expression Analysis (LTEA) Assay for Peroxisomal acyl-coenzyme A oxidase 1 (ACOX1) gene using HepaRG (AID 2283467). The procedure, abridged: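 HepaRG cells, plated 48 h then switched to serum-free induction medium, were exposed in duplicate for 48 h to 8-point half-log concentrations up to 100 uM in 0.5% DMSO. ACOX1 mRNA was measured by qRT-PCR, normalized to ACTB/GAPDH/POLR2A, and fitted bidirectionally versus DMSO.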

The source made the active and inactive calls. The calls were made as follows: active = hit-call score of the fitted dose curve at least 0.9, where 1 is the maximum; inactive = score below 0.9.

Apoptosis regulator Bcl-2 (Homo sapiens), sequence (P10415 whole entry, looked up): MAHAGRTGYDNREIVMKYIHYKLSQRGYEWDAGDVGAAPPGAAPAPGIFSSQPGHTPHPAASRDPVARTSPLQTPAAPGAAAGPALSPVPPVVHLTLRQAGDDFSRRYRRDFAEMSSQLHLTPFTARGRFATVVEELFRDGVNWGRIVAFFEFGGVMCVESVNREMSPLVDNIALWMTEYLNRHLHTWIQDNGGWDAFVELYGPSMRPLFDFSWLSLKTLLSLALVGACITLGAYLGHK
Broad substrate specificity ATP-binding cassette transporter ABCG2 (Homo sapiens), sequence (Q9UNQ0 whole entry, looked up): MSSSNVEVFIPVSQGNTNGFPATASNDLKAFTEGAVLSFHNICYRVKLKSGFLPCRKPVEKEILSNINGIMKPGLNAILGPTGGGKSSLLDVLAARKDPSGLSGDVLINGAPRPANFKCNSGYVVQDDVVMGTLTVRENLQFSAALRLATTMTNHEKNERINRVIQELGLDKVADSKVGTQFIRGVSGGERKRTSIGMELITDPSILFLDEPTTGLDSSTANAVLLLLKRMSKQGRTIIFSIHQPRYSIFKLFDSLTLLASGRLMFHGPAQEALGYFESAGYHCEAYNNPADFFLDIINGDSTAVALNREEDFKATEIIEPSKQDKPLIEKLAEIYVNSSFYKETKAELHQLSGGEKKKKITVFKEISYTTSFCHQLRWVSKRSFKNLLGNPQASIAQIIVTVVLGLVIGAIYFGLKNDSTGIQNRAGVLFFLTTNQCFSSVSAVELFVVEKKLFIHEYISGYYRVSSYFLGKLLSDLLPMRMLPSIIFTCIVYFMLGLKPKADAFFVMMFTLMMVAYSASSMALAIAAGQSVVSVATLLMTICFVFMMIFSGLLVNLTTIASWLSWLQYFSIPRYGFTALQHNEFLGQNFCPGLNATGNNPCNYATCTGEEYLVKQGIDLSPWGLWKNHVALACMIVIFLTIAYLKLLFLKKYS
Caspase-3 (Homo sapiens), sequence (P42574 whole entry, looked up): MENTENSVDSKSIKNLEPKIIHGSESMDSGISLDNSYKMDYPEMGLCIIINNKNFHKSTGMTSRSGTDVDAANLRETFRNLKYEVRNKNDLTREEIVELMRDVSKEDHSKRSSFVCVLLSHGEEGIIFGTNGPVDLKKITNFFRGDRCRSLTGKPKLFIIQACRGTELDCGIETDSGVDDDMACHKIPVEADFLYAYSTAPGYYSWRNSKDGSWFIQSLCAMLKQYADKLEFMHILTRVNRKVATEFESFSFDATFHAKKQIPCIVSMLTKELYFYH

In general, AC50 refers to the concentration giving half of the maximal activity seen. On to `CCOP(=S)(Oc1ccc([N+](=O)[O-])cc1)c1ccccc1` (stereo not given), for which the call in assay [1], in assay [3], in assay [4], in assay [7], in [9] and in [10] was inactive. The molecule was called inactive in assay [11], in assay [13], in [14], in [15], in assay [16] and in [17]. In addition, the outcome in assay [18] was inactive. The AC50 in [2] was 4.56 µM (active); in [5], 24 µM (active); in assay [6] it was 12.7 µM (active); in assay [8], 50 µM (active); in [12], 29.4 µM (active).

As to `CC(Cl)(Cl)C(=O)O`, the outcome in assay [1], in assay [2], in assay [3], in assay [4], in assay [5] and in assay [6] was inactive. Further, the call in [7], in assay [8], in assay [9], in assay [10], in assay [11] and in [12] was inactive. For the same molecule, the result in assay [13], in assay [14], in assay [15], in assay [16] and in assay [17] was inactive.

Turning to `Nc1ccc(Cl)cc1`, the molecule was classed as inactive in assay [1], in assay [2], in assay [3], in assay [4], in assay [5] and in assay [6]. Further, the molecule was classed as inactive in assay [7], in assay [8], in assay [9], in [10], in [11] and in assay [12]. The call in assay [13], in assay [14], in assay [15], in [16], in assay [17] and in [18] was inactive.

As to `CCCN(CCC)c1c([N+](=O)[O-])cc(C(C)C)cc1[N+](=O)[O-]`, the call in assay [1], in assay [4], in assay [19], in assay [8], in [9] and in assay [10] was inactive. The molecule was called inactive in assay [11], in [15], in assay [17] and in assay [18]. The concentration at half-maximal activity (AC50) in assay [2] is 50 µM (active); in assay [3] it was 0.246 µM (active); in assay [5] it was 18.3 µM (active); in assay [6] it was 18.1 µM (active); in assay [7], 0.129 µM (active); in [12] it was 50 µM (active). The concentration at half-maximal activity (AC50) was 0.106 µM (active) in [13], 0.123 µM (active) in [14] and 0.119 µM (active) in assay [16].

Take `Cc1ccc(N)cc1N`: the molecule was called inactive in assay [1], in assay [2], in [3], in [4], in assay [5] and in assay [6]. Moreover, the outcome in assay [7], in assay [8], in assay [9], in [10], in assay [11] and in assay [12] was inactive. Further, the outcome in [13], in assay [14], in assay [15], in [16], in [17] and in assay [18] was inactive.

Values taken from PubChem BioAssay (EPA / NIEHS).
